From PubChem BioAssay AID1852 (Sanford-Burnham Center for Chemical Genomics, 2009)
In all, about 2,500 compounds went through this assay and about 1,100 (44%) were called active.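 How the source made its calls: active means inhibition above 50% at 4 µM in the single-point screen; inactive means inhibition of 50% or less.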 So high a share suggests a set chosen from earlier hits. The list shows a part of the results.

Assay: TNF-a-driven NF-kB reporter inhibitors, primary screen, selectivity assay for NOD1/NOD2 signaling inhibitor project, cell-based, HEK293T NF-kB-Luc, luminescence (AID 1852)
Conditions: TNF-a induced, 14 h, at 4 µM, stronger effect = higher value

inhibition, active:
COC(=O)c1ccccc1NC1=C/C(=N\S(=O)(=O)c2cccs2)c2ccccc2C1=O 99.7%
COc1ccc(-c2cn[nH]c2-c2ccc(OC)cc2O)cc1 69.2%
N#Cc1c(NC(=O)CSc2ncn[nH]2)sc2c1CCCCC2 73.9%
CC(=O)c1ccc(Sc2nnnn2-c2ccccc2)c([N+](=O)[O-])c1 61.3%
O=C(CSc1nc2ccccc2c(=O)n1Cc1ccccc1)Nc1ccc(Br)cc1C(=O)O 53.2%
O=C(COc1ccc(Cl)cc1Cl)Nc1ccc(C(=O)Nc2ccccc2C(=O)O)cc1 53.4%
O=c1cc(C(F)(F)F)nc(SCc2cccc3ccccc23)[nH]1 61.3%
O=C(Nc1ccc(C(F)(F)F)cc1)C1CCN(S(=O)(=O)c2ccc(N3CCCC3=O)cc2)CC1 63.7%
COc1ccc(Br)cc1/C=C/c1ccc2cccc(O)c2n1 52.6%
Cn1c(=O)[nH]c(=O)c2c1nc([N+](=O)[O-])n2Cc1ccccc1 104%
COC(CN(C(=O)CCl)C(C(=O)NC1CCCCC1)c1ccccc1C)OC (centres undefined) 63.2%
CC(NC(=O)OC(C)(C)C)C(=O)Oc1cc2oc(=O)cc(-c3ccccc3)c2cc1Cl (centres undefined) 84.3%
c1ccc(N2CCN(c3ncnc4sc5c(c34)CCC5)CC2)cc1 57.1%
Cc1ccc(NC(=O)c2ccccc2NS(=O)(=O)c2ccc(F)cc2)cc1S(=O)(=O)N1CCCCC1 81.2%
Cc1cc(C)c(S(=O)(=O)/N=C2\C=C(NS(=O)(=O)c3ccccc3)C(=O)c3ccccc32)c(C)c1 94.9%
c1ccc(CCc2nn3c(-c4ccncc4)nnc3s2)cc1 82.6%
Cc1ccccc1NC1=C/C(=N\S(=O)(=O)c2cccs2)c2ccccc2C1=O 108%
Cc1nc2ccc(NS(=O)(=O)c3ccc4c(c3)OCCO4)cc2s1 72.1%
CN(C)S(=O)(=O)c1cccc(NC(=O)CSc2cccc3cccnc23)c1 100%
O=C(NC(=S)N1CCN(c2ccc(C(F)(F)F)cc2[N+](=O)[O-])CC1)c1cccs1 101%
COc1ccc2cc3c(N)nn(C(=O)c4ccccc4[N+](=O)[O-])c3nc2c1 79.5%
CC1=C(C(=O)OCc2ccc3c(c2)OCO3)C(c2ccccc2)NC(=O)N1 (centres undefined) 96.6%
Cc1ncoc1C(=O)NC1CCCc2c1cnn2-c1ccc(C(C)(C)C)cc1 (centres undefined) 74.7%
CC1CCc2c(sc(NC(=O)CSc3ncn[nH]3)c2C#N)C1 (centres undefined) 68.2%
Cc1c(CCC(=O)O)c(=O)oc2cc(OCc3ccccc3Br)ccc12 75.3%
N#C/C(=C\c1ccc(O)c([N+](=O)[O-])c1)c1nc2ccccc2s1 76.9%
O=C(CCS(=O)(=O)c1ccccc1)Nc1cccc(-c2nc3ccccc3s2)c1 59.9%
COc1ccc(C(=O)CN2C(=O)c3ccccc3S2(=O)=O)cc1 92.1%
O=C(NC(=S)N1CCN(Cc2ccc3c(c2)OCO3)CC1)c1cccc(Br)c1 76.1%
Cc1nc2sc(C(N)=O)c(N)c2c2c1CCCC2 92.8%
O=C(O)c1ccc(S(=O)(=O)/N=C2\C=C(Nc3ccccc3F)C(=O)c3ccccc32)cc1 89.6%
CN(Cc1ccccc1)C(=S)NC(=O)c1ccc(-c2ccccc2)cc1 105%
O=C(N/N=C/c1c(O)ccc2ccccc12)c1cccnc1 101%
COc1ccc(-c2cc(C(F)(F)F)nc(S(=O)(=O)CCCC(=O)Nc3cccnc3Cl)n2)cc1OC 88.1%
COc1ccc2cc3c(N)nn(C(=O)c4cccc(F)c4)c3nc2c1 79.2%
Cc1ccc(Cl)cc1NC1=C/C(=N\S(=O)(=O)c2cccs2)c2ccccc2C1=O 102%
Oc1c(I)cc(I)c2cccnc12 89%
CCOC(=O)C1=C(Cc2ccc(C)cc2)C(=O)c2ccccc2C1=O 61.3%
Cc1ccc(NS(=O)(=O)c2ccc(C(=O)N3CCN(c4ncccn4)CC3)cc2)cc1 61.5%
O=C(NCc1ccco1)c1nc2c(nnn2Cc2ccccc2Cl)c(=O)[nH]1 78.4%
O=C(/C=C/c1ccc2c(c1)OCO2)Nc1nc(-c2ccccc2)cs1 103%
CCC(=O)Nc1ccc(C(=O)Cn2ncc(Cl)c(Cl)c2=O)cc1 56.5%
COc1ccc(CNC(=O)c2c(C)oc3c2C(=O)c2ccccc2C3=O)cc1 100%
CCCc1cc(=O)n2[nH]cc(-c3ccc(Cl)cc3)c2n1 101%
O=S1(=O)C=C(Sc2nc3cc(Cl)ccc3o2)c2ccccc21 91.1%

inhibition, inactive:
CCCCCCc1cc2cc(-c3nnc(-c4ccccc4OC)o3)c(=O)oc2cc1O -7.1%
Cc1ccc(NC(=O)Nc2cccc([N+](=O)[O-])c2)cc1F -50.5%
O=C(CCl)Nc1cn(-c2ccccc2)nc1-c1ccc(F)cc1 -16.2%
C=CCn1c(O)c(N=NC(=S)Nc2ccc(OC)c(Cl)c2)c2ccccc21 -34.6%
Cc1ccc(NC(=O)c2cc(=O)c3ccccc3o2)cc1S(=O)(=O)N1CCCCC1 23.9%
CC1CCN(C(=O)c2ccc(S(=O)(=O)Cc3cccc(F)c3)c([N+](=O)[O-])c2)CC1 16.5%
C/C(=N\NC(=O)c1ccc(Br)cc1)C1C(=O)c2ccccc2C1=O -12.6%
Cc1cccc(Nc2nc(N)nc(CCl)n2)c1C 18.1%
CC(=O)Nc1ccc(S(=O)(=O)NCc2nc(-c3ccccc3C)no2)cc1 -15.1%
COc1ccc(C(=O)NC2CCCc3c2cnn3-c2ccccc2F)cc1OC (centres undefined) 33.4%
Cc1cc(C)n(Cc2ccc(NC(=O)c3ccc(COc4ccccc4Br)cc3)cc2)n1 46.2%
Cc1ccc(NC2=C(Cl)C(=O)c3ccccc3C2=O)cc1 -26.5%
Oc1ccc(N=Nc2ccccc2C(F)(F)F)c2cccnc12 20.4%
O=c1[nH]c(CCl)nc2cc(-c3ccc(F)cc3)sc12 28.3%
COc1ccc(C2CC(c3cccs3)=NN2C(=O)CCl)cc1OC (centres undefined) 47.4%
CCCOc1ccc(/C=N/NC(=S)Nc2ccccc2[N+](=O)[O-])c(O)c1 15.1%
O=C(Nc1cc(Cl)ccc1-n1cncn1)c1ccc([N+](=O)[O-])s1 34.3%
O=C1Nc2cc(C(=O)N3CCN(c4ccccn4)CC3)ccc2S/C1=C\c1ccccc1 3%
Cn1cnnc1Sc1ccc(/C=C/C(=O)c2ccc(O)cc2)cc1[N+](=O)[O-] 6.7%
COc1ccc(/C=N/NC(=O)c2ccc(Br)o2)cc1Cn1cc([N+](=O)[O-])cn1 -16%
NC(=O)C1CCN(c2ccc(S(=O)(=O)N3CCC(Cc4ccccc4)CC3)cn2)CC1 32.5%
COc1ccc(COC(=O)NC2CCN(S(=O)(=O)c3ccc(OC)cc3)CC2)cc1 20.6%
CCN(CC)S(=O)(=O)c1cccc(C(=O)Nc2nc3cc4c(cc3s2)OCCO4)c1 22%
O=C(CSCc1ccccc1Cl)N1CCN(c2ccccn2)CC1 -30.9%
Cc1conc1NC(c1cccs1)c1ccc2cccnc2c1O (centres undefined) 14.1%
COc1ccc(-c2cc(C(=O)NCCCN3CCOCC3)on2)cc1OC 6%
CCc1nc(SCC(=O)N2CCN(c3ccccc3)CC2)c2oc3ccccc3c2n1 0.6%
O=C(NNC1=C(C(=O)C(F)(F)F)CCC1)c1ccccc1O 15%
COc1ccc(C(=O)N/N=C(\c2ccccc2)c2ccccn2)cc1 46.3%
O=C(Nc1nc2ccccc2n1Cc1ccc(Cl)cc1)c1ccco1 41.5%
CN(C)S(=O)(=O)Oc1cccc(C(=O)Nc2ccc(Cl)c(Cl)c2)c1 -28.2%
O=C(O)c1ccc(N/N=C/c2ccc(OC(=O)c3ccccc3Cl)cc2)cc1 7.7%
CCN1CCN(Cc2ccc(NC(=O)c3ccc(C)c(/C=C/c4cnc(Nc5cc(N6CCNCC6)nc(C)n5)cn4)c3)cc2C(F)(F)F)CC1 -16%
Oc1c(Br)cc(Br)cc1/C=N/Nc1ccc(Cl)nn1 44.5%
COc1ccc(-c2cn[nH]c2-c2ccc(OCc3ccc(F)cc3)cc2O)cc1OC 4.6%
COc1ccc(-c2nc3nc(N)nn3cc2C)cc1F 22.9%
Cc1ccc(NC(=O)Nc2nnc(-c3ccncc3)s2)cc1C 43.3%
O=C(Nc1ccc(S(=O)(=O)N2CCOCC2)cc1)c1cc(-c2cc(Cl)ccc2O)n[nH]1 -2.1%
O=C(CN1C(=O)c2ccccc2S1(=O)=O)c1ccc(F)cc1 29.1%
Cc1ccc(N=c2c([N+](=O)[O-])nn(-c3ccc4c(c3)OCCO4)n2O)cc1F 0.1%
CC(C)CCNC(=O)c1cc(-c2ccncc2)nc2ccc(S(=O)(=O)N3CCOCC3)cc12 28.7%
FC(F)(F)c1cnc(NNC(=S)Nc2ccccc2Cl)c(Cl)c1 -6.8%
CCN(c1ccccc1)S(=O)(=O)c1ccc(NC(=S)NC(=O)c2cccs2)cc1 43.4%
O=C(N/N=C/c1cc(Br)c(Br)s1)c1ccncc1 2.7%
O=C(NNC(=S)NC(=O)c1cccc([N+](=O)[O-])c1)c1ccc(Br)cc1 -11.7%
CCOC(=O)c1c(C)[nH]c(C(=O)OCC(=O)N2CCN(S(=O)(=O)c3ccccc3)CC2)c1C 0%
COc1ccc(C2C(C(=O)N3CCOCC3)CCC(=O)N2c2ccc(OC)cc2)cc1 (centres undefined) 17.2%
C/C(=N\NC(=O)c1n[nH]c2c1CCC2)c1cccs1 46.3%
Cc1nc(Nc2cnc(/C=C/c3cc(C(=O)Nc4cccc(C(F)(F)F)c4)ccc3C)cn2)cc(N2CCNCC2)n1 -21.5%
